Data taken from PubChem BioAssay (NCATS).
Inconclusive results are not listed. Entries that show only a call come without a potency. Calls of active or inactive are those of the source. The call rests on the fitted dose curve; in most records, active means well fitted cell-killing curve with a large enough effect; inconclusive means small, poorly fitted or top-dose-only effect; inactive means flat fitted curve, though single readings scatter. Peptide text beside a SMILES is read from it. * marks the point of attachment. Hexanoyl = CCCCCC(=O)*

Assay: G06 Cancer Cell Toxicity qHTS against the NCATS CANVASS Library (AID 1347368); further: nearly all actives have a fitted effect of over 60% in size
Details: G06 dog glioma cells, viability ATP luminescence, 72 h; series mostly up to 46.1 µM
Procedure, shortened: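 G06 dog glioma cells seeded at 500 cells/well were exposed to compounds (11-point qHTS series) for 72 hr at 37C, 5% CO2; viability read as ATP content by CellTiterGlo luminescence.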

Row | Compound | Potency
1 | O=C1CC(c2ccc(O)cc2)Oc2cc(O)ccc21 (stereo not drawn) | inactive
2 | C[C@@]12CCC[C@@](C)(C(=O)O)[C@H]1C[C@@H](O)[C@@]13C[C@@H](CC[C@@H]21)[C@](C)(O)C3 | inactive
3 | O=Cc1ccc2n1C[C@]1(OC2)O[C@H](CO)[C@@H](O)[C@@H]1O | inactive
4 | C=C[C@@]1(C)CC[C@@H]([C@H](C)C(C)=O)O1 | inactive
5 | C/C=C(/CO)C(=O)O[C@@H]1[C@H](O)[C@@H](C(=O)OC)O[C@@H]2C[C@H]3OC(n4cnc5c(N)ncnc54)[C@H](OC)[C@H]3O[C@@]12O (stereo partly drawn) | inactive
6 | C/C=C/[C@H]1[C@H]2C(=O)c3c(O)c(C)c(O)c(C)c3[C@]1(C(=O)O)C(=O)C=C2C | inactive
7 | C[C@@]12C[C@@H](C[C@@H]3C(=O)O[C@@H](c4ccoc4)[C@H](OC(=O)c4ccccc4)[C@@H]31)OC2=O | inactive
8 | C=C1CCC2C(C)(C(=O)O)CCC(CC/C(C)=C/C(=O)NC(CCC(N)=O)C(=O)O)[C@@]2(C)C1 (stereo partly drawn) | inactive
9 | C=C1[C@@]2(C)CC3C4(C)CCC(O)C(C)(C)C4CCC3(C)[C@]1(C(=O)OC)C(=O)C(C)(O)C2=O (stereo partly drawn) | inactive
10 | CC(C)=CCC[C@]1(C)[C@H]2CC(=O)[C@@]3(CO3)[C@@H]1C2 | inactive
11 | CCCCCC(=O)N[C@@H](CC(C)C)C(=O)N[C@H](C=O)CCC(=O)O (Hexanoyl-Leu-Glu-aldehyde) | inactive
12 | COc1ccc([C@@H]2c3cc4c(cc3C(=O)C(C)C2C)OCO4)cc1OC (stereo partly drawn) | inactive
13 | CC1(C)CC[C@]2(CO)CC[C@]3(C)C(=CCC4[C@@]5(C)CC[C@H](O)C(C)(C)C5CC[C@]43C)C2C1 (stereo partly drawn) | inactive
